Assay outcomes: PubChem, The Scripps Research Institute Molecular Screening Center
This is a sample that favours compounds with a hit; in the whole collection about 0.9% have one here.
TR-FRET SRC-2 ct – TR-FRET artefact, counter-screen to PPARgamma/SRC-2 agonist assay; 0.4% of 200,000 active; active compounds read high; TR-FRET ratio at 8 µM
PPARg SRC-2 ag – agonists of SRC-2 recruitment by human PPARgamma | P37231 | PPARgamma LBD-SRC-2 recruitment, biochemical | activation, % at 8 µM | 0.34% of 200,000 active | AID 1032; in the data active = activation above about 22%
Target sequence (P37231 whole entry, looked up, the tested form may be a part): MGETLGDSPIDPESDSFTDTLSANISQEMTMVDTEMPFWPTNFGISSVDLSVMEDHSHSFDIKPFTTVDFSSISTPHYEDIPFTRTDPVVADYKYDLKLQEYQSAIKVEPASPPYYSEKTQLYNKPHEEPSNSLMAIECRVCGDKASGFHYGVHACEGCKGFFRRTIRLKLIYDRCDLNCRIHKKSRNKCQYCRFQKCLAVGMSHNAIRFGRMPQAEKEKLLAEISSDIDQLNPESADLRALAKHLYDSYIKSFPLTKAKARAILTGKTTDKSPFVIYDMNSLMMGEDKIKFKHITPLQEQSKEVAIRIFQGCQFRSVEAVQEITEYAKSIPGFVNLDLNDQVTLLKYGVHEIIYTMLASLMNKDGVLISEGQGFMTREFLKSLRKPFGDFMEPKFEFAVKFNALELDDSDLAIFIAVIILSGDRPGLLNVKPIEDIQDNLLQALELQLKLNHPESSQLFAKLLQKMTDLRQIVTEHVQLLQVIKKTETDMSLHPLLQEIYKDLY
SRC3 TRFRET art – TR-FRET artefact, counter-screen to PPARgamma/SRC-3 agonist assay; AID 1048; TR-FRET ratio at 8 µM; PPARgamma/SRC-3 format; active compounds read high; 0.39% of 99,000 active
PPARg SRC1 recr – PPARgamma-driven SRC-1 recruitment agonism | 0.41% of 200,000 active | activation, % at 8 µM | PPARgamma-SRC-1 coactivator recruitment biochemical assay | P37231; in the data active = activation above about 19%
SRC1 TRFRET art – flags TR-FRET format artefacts in PPARgamma SRC-1 recruitment agonist screen. TR-FRET detection artefact counter-screen, emission ratio; active compounds read high. TR-FRET ratio at 8 µM. 0.34% of 99,000 active; in the data active = TR-FRET ratio above about 2300
PPARg SRC3 recr – promotes SRC-3 coactivator recruitment by human PPARgamma. 0.26% of 200,000 active. biochemical PPARgamma/SRC-3 coactivator recruitment assay. activation, % at 8 µM. P37231; in the data active = activation above about 23%
PPARg SRC2 conf – confirmation of agonists of SRC-2 recruitment by human PPARgamma; shares compounds with PPARg SRC3 recr; biochemical SRC-2 recruitment by PPARgamma; activation, % at 8 µM; 52% of 790 active; in the data active = activation above about 22%
PPARg SRC1 ag – human PPARgamma SRC-1 recruitment agonism, confirmation; shares compounds with PPARg SRC3 recr; PPARgamma–SRC-1 coactivator recruitment biochemical assay; activation, % at 8 µM; 43% of 790 active; AID 1300; in the data active = activation above about 20%
PPARg SRC3 conf – confirmation of agonists of SRC-3 recruitment by human PPARgamma. shares compounds with PPARg SRC3 recr. biochemical PPARgamma-SRC-3 coactivator recruitment, agonist mode. activation, % at 8 µM. 29% of 790 active. AID 1301; in the data active = activation above about 24%
Each line names hits and unclear results; the compound was inactive in the other large screens (follow-up assays come after a bar, where shown). Rule as the data show it, unless noted: active = TR-FRET ratio above about 2000; inactive = the rest.

CN(C)CCCN(C(=O)c1ccc2c(c1)CCCC2)c1nc2c(F)cccc2s1	none
CC(C)(C)OC(=O)N[C@@H](CC(=O)OCc1ccccc1)C(=O)O	none
c1ccc(Cc2nnc(Sc3ccccc3)c3ccccc23)cc1	TR-FRET SRC-2 ct 4254, PPARg SRC-2 ag 117, PPARg SRC1 recr 65, PPARg SRC3 recr 113 (no result: SRC3 TRFRET art, SRC1 TRFRET art) | PPARg SRC2 conf 77 | PPARg SRC1 ag 52 | PPARg SRC3 conf 53
C(=N\C(/N=C/c1ccco1)c1ccco1)/c1ccco1	none
CCN(C(=O)COC(=O)c1cc(-c2cccc3ccccc23)nc2ccccc12)C1CCS(=O)(=O)C1 (stereo not given)	PPARg SRC-2 ag 22, SRC3 TRFRET art 2078 | PPARg SRC2 conf inactive | PPARg SRC1 ag inactive | PPARg SRC3 conf inactive
Cc1ccc(S(=O)(=O)NCC(=O)OCC(=O)c2cccs2)cc1	none (no result: SRC3 TRFRET art, SRC1 TRFRET art)
CCOC(=O)C1(CCc2ccccc2)CCN(C(=O)c2cnc(C)cn2)CC1	none
Cc1ccc2[nH]c(C)cc(=S)c2c1	TR-FRET SRC-2 ct 2363, PPARg SRC-2 ag 38, SRC3 TRFRET art 2534, PPARg SRC1 recr 26, SRC1 TRFRET art 2798 | PPARg SRC2 conf inactive | PPARg SRC1 ag inactive | PPARg SRC3 conf inactive
N#Cc1c(-c2cccs2)nc(SCc2ccc(Cl)cc2)[nH]c1=O	TR-FRET SRC-2 ct 2686, PPARg SRC-2 ag 43, SRC3 TRFRET art 2717, PPARg SRC1 recr 32, SRC1 TRFRET art 3031, PPARg SRC3 recr 24 | PPARg SRC2 conf 36 | PPARg SRC1 ag 25 | PPARg SRC3 conf 24
CCN(CC)CCNC(=O)CSc1c2c(nc3cc(Cl)ccc13)CCCC2	TR-FRET SRC-2 ct 2230, PPARg SRC-2 ag 47, SRC3 TRFRET art 2600, PPARg SRC1 recr 23, SRC1 TRFRET art 3055, PPARg SRC3 recr 25 | PPARg SRC2 conf 33 | PPARg SRC1 ag 22 | PPARg SRC3 conf inactive
CCCCc1cc(=O)oc2cc(C)cc(O)c12	none (no result: SRC3 TRFRET art, SRC1 TRFRET art)
COc1cccc(NC(=S)N/N=C2/CCCCc3ccccc32)c1	none
CCOC(=O)c1[nH]c2cc(OC)c(OC)cc2c1N	PPARg SRC-2 ag 25 (no result: SRC3 TRFRET art, SRC1 TRFRET art) | PPARg SRC2 conf inactive | PPARg SRC1 ag inactive | PPARg SRC3 conf inactive
CC(=O)c1sc(NC(=O)c2ccc(C)c(C)c2)nc1C	none
CN(C)c1ccc(N=Cc2ccco2)cc1	TR-FRET SRC-2 ct 2974, PPARg SRC-2 ag 85, PPARg SRC1 recr 67, PPARg SRC3 recr 74 (no result: SRC3 TRFRET art, SRC1 TRFRET art) | PPARg SRC2 conf inactive | PPARg SRC1 ag inactive | PPARg SRC3 conf inactive
O=C(Nc1nc(-c2ccc(S(=O)(=O)N3CCCCCC3)cc2)cs1)c1cccs1	TR-FRET SRC-2 ct 2280, PPARg SRC1 recr 22 (no result: SRC3 TRFRET art, SRC1 TRFRET art)
Cc1ccnc(NC(=O)CSc2cc(=O)n(C)c3ccccc23)c1	TR-FRET SRC-2 ct 3578, PPARg SRC-2 ag 75, PPARg SRC1 recr 74, PPARg SRC3 recr 96 (no result: SRC3 TRFRET art, SRC1 TRFRET art) | PPARg SRC2 conf 42 | PPARg SRC1 ag 23 | PPARg SRC3 conf 28
CCN(CC)CCNc1ccc2nnc(CCNS(=O)(=O)c3ccc(C)cc3)n2n1	none
CCCCc1ccc(-n2nnnc2SCC(=O)Nc2cc(OC)c([N+](=O)[O-])cc2C)cc1	none
O=S(=O)(/C=C/c1ccccc1)N1CCN(c2nc(-c3cccnc3)nc3ccccc23)CC1	SRC3 TRFRET art 2270, SRC1 TRFRET art 2657
COCCNc1c(-c2cc3ccc(C)c(C)c3[nH]c2=O)nc2ccccn12	none
Cc1ccc(C(C(=O)NCc2ccco2)N(CCc2ccccc2)C(=O)Cn2nnc3ccccc32)o1 (stereo not given)	PPARg SRC3 recr 32 | PPARg SRC2 conf inactive | PPARg SRC1 ag inactive | PPARg SRC3 conf inactive
CC1CCN(CC(=O)NCc2ccco2)CC1	none
O=C(Nc1ccc2oc(-c3ccncc3)nc2c1)c1ccccc1F	PPARg SRC-2 ag 47, PPARg SRC1 recr 49, PPARg SRC3 recr 39 (no result: SRC3 TRFRET art, SRC1 TRFRET art) | PPARg SRC2 conf inactive | PPARg SRC1 ag inactive | PPARg SRC3 conf inactive
COCc1cc(C)nc2sc3c(=O)oc(C)nc3c12	PPARg SRC1 recr 20 (no result: SRC3 TRFRET art, SRC1 TRFRET art) | PPARg SRC2 conf inactive | PPARg SRC1 ag inactive | PPARg SRC3 conf inactive
c1cncc(-c2nc(N3CCOCC3)c3ccccc3n2)c1	none (no result: SRC3 TRFRET art, SRC1 TRFRET art)
NC(N)=N/N=C/c1ccc(Br)cc1	none
CN(C)c1ccc(/C=C/c2cc[n+](C)cc2)cc1	none (no result: SRC3 TRFRET art, SRC1 TRFRET art)
CC1(C)CC(=O)c2cc3c(N)c(C(=O)NCc4ccccc4)sc3nc2C1	none (no result: SRC3 TRFRET art, SRC1 TRFRET art)
Cc1ccc(NC(=O)c2ccccc2N(C)S(=O)(=O)c2ccccc2)c(C)c1	none
Cc1cccc(N=C2NC(=O)S/C2=C\c2ccco2)c1	PPARg SRC1 recr 22, SRC1 TRFRET art 2337 | PPARg SRC2 conf inactive | PPARg SRC1 ag inactive | PPARg SRC3 conf inactive
CN(C)C=Nc1c(C(=O)c2ccccc2)sc2nccc(N(C)C)c12	none
COc1cc(CCN2C(=O)c3cccc4cccc(c34)C2=O)c(S(=O)(=O)NCCCO)cc1OC	none (no result: SRC3 TRFRET art, SRC1 TRFRET art)
O=[N+]([O-])c1ccc(N/N=C/c2ccc[nH]2)cc1	PPARg SRC-2 ag 28 | PPARg SRC2 conf inactive | PPARg SRC1 ag inactive | PPARg SRC3 conf inactive
Cc1nnc(N2C(=O)C(O)=C(C(=O)c3ccco3)C2c2ccc(C(C)(C)C)cc2)s1 (stereo not given)	TR-FRET SRC-2 ct 2126, PPARg SRC-2 ag 28, PPARg SRC1 recr 31, PPARg SRC3 recr 42 (no result: SRC3 TRFRET art, SRC1 TRFRET art) | PPARg SRC2 conf 39 | PPARg SRC1 ag 31 | PPARg SRC3 conf 25
FC(F)Oc1ccc(NC(=S)NCc2ccccc2)cc1	none
CCN(CC)CC#CCC(OC)(c1ccccc1)c1ccccc1	none
CC[n+]1ccc(/C=C/c2ccc(N(C)C)cc2)c2ccccc21	TR-FRET SRC-2 ct 4436, PPARg SRC-2 ag 109, SRC3 TRFRET art 4546, PPARg SRC1 recr 149, SRC1 TRFRET art 4146, PPARg SRC3 recr 125 | PPARg SRC2 conf 160 | PPARg SRC1 ag 119 | PPARg SRC3 conf 105
Nc1cc2nsnc2cc1Br	TR-FRET SRC-2 ct 6354, PPARg SRC-2 ag 265, PPARg SRC1 recr 230, PPARg SRC3 recr 334 (no result: SRC3 TRFRET art, SRC1 TRFRET art) | PPARg SRC2 conf 225 | PPARg SRC1 ag 167 | PPARg SRC3 conf 150
COCCN1C(=O)C(O)=C(C(=O)c2cccs2)C1c1ccccc1 (stereo not given)	PPARg SRC1 recr 19 (no result: SRC3 TRFRET art, SRC1 TRFRET art) | PPARg SRC2 conf inactive | PPARg SRC1 ag inactive | PPARg SRC3 conf inactive
CN(C)c1ccc(C=Nc2ccc(N(C)C)cc2)cc1	TR-FRET SRC-2 ct 2825, PPARg SRC-2 ag 95, PPARg SRC1 recr 69, PPARg SRC3 recr 104 (no result: SRC3 TRFRET art, SRC1 TRFRET art) | PPARg SRC2 conf inactive | PPARg SRC1 ag inactive | PPARg SRC3 conf inactive
